Assay results reported in the supplement of paper PMC6555819.

What was measured:
Test in all cases: PBM binding z-score (relative to random genomic background probes); higher = stronger binding; sequences stand for … in GC…GCGATTGACAGCGTAGAATGAAGG
[1] = tested on: RARb homodimer (NR concentration 270 nM)
Outline: (§1)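 Binding buffer was PBS pH 7.4 with 2% milk, 0.02% Triton X-100, 1 mM DTT, 0.2 mg/mL BSA and 0.4 mg/ml salmon testes DNA. In it, ligand-free nuclear receptor dimers were incubated 1 h on custom Agilent 4×180K protein-binding microarrays carrying double-stranded probes. Antibodies against each partner (one per run) detected binding, and z-scores were calculated against random background probes after regression normalization of scanned fluorescence.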

[2] = tested on: RARg:RXRa (NR concentration 270 nM, RXRa partner concentration 90 nM)
Outline: as §1

[3] = tested on: RARg homodimer (NR concentration 270 nM)
Outline: as §1

[4] = tested on: RXRa DBDmut IVT, anti-RXR (DBD mutation: RXRa K156A/R161A, NR concentration 90 nM)
Outline: as §1

[5] = tested on: RXRa homodimer (NR concentration 180 nM)
Outline: as §1

[6] = tested on: THRa:RXRa (NR concentration 90 nM, RXRa partner concentration 90 nM)
Outline: as §1

[7] = tested on: THRa homodimer (NR concentration 90 nM)
Outline: as §1

[8] = tested on: VDR homodimer (NR concentration 270 nM)
Outline: as §1

| Sequence | PBM binding z-score [1] | PBM binding z-score [2] | PBM binding z-score [3] | PBM binding z-score [4] | PBM binding z-score [5] | PBM binding z-score [6] | PBM binding z-score [7] | PBM binding z-score [8] |
| --- | --- | --- | --- | --- | --- | --- | --- | --- |
| GATACAGGGTCAGCCAGAGGCCAGAGTATGGAAA | 3.47 | 6.84 | 4.98 | 1.17 | 4.6 | 3.13 | 0.534 | 0.682 |
| ATCGAAAGGTCGAACGTGAGTATACCCACCCGAA | 2.3 | 3.98 | 3.79 | 1.83 | 4.08 | 1.89 | -0.12 | 0.989 |
| TCATATAGGTAATAGAGGTGAAAGTCGGCATCTA | 1.33 | 1.08 | 0.999 | 2.14 | 1.68 | 1.91 | 0.432 | 0.435 |
| TCTCGGAGGACAGGAAAGGTCAGAGCTCGACATC | 4.65 | 4.1 | 4.39 | 0.817 | 3.83 | 3.25 | 0.943 | 0.606 |
| CTCGAAGGGTCGTGCTCAGGTGAGTATACCAAAC | 1.59 | 3.39 | 2.01 | 1.01 | 2.52 | 3.65 | 0.851 | 0.628 |
| CCTTACGGGACACTCCAGGTTATAGCATCGGAGT | 0.585 | 0.478 | 0.691 | 0.129 | 0.276 | 1.84 | 0.457 | 0.239 |
| GCTCGGAGGACAAGGTCAGAGATTTGTCCGTAGA | 2.83 | 2.84 | 3.13 | 0.212 | 2.23 | 2.82 | 1.51 | 0.17 |
| TCTTGGAGATCAAGCAGGTTAAGAAAGCCTGAGT | 0.0966 | 0.06 | -0.27 | 0.163 | 0.643 | 0.589 | -0.604 | 0.0474 |
| CGTCCAAGGTCATAGGAGGTCAGCGAAGACAGAT | 5.65 | 7.17 | 7.58 | 4.05 | 7.72 | 5.52 | 3.42 | 4.37 |
| AGTCAAAGTTCATCTAGGTAACTTAAGATATGCT | 3.54 | 5.3 | 5.5 | 4.71 | 4.34 | 3.05 | 0.221 | 5.32 |
| CGAACTAAGTCAAGGACAGTGAATCTCCGCACGC | 0.164 | 0.0358 | 0.274 | 0.417 | -0.164 | 1.45 | 1.12 | -0.0534 |
| CGTCCAAGGGCATAGGAGGTCAGTGAAGACAGAT | 3.72 | 3.42 | 3.68 | 1.44 | 2.65 | 4.64 | 0.738 | 2.25 |
| TTACCAAGATGAGCTGAGGTCGTTGATCCAACTC | 0.571 | 0.267 | -0.226 | 0.162 | 0.858 | 2.68 | 1.56 | 2.02 |
| GCTTACGGGTCAAAGATTATAGCATGAATAGAAT | 2.21 | 4.65 | 4.34 | 2.38 | 5.43 | 2.21 | -0.519 | 0.811 |
| TCTGCTAGGTCAGTTGGTCCGCTAACGAGCTGCC | 2.05 | 1.98 | 2.93 | 0.518 | 0.727 | 0.962 | -0.188 | -0.485 |
| ATTTGTAGGTTAGCTGGGGTCATTCAGACTAGGC | 4.03 | 4.33 | 2.95 | 2.56 | 5.57 | 5.34 | 3.84 | 4.65 |
| AGTCAAAGTTCAGGACGAGGTAACGTAAAGCACG | 3.25 | 4.81 | 4.53 | 2.83 | 2.9 | 3.87 | 1.81 | 2.08 |
| ATATGTAGCTTATCGGGTCATTCAGTTTGCGCAT | 2.24 | 1.85 | 1.35 | 1.26 | 2.35 | 3.03 | 2.6 | 3.7 |
| ATATGTAGGTTATCGGGTCTTTCAGTTTGCGCAT | 1.23 | 0.844 | 0.939 | 0.92 | 1.03 | 1.08 | 1.3 | 1.44 |
| ACTATTAGTCGACTTAGGGCAACCGATACGACGC | 0.58 | 0.342 | 0.707 | 0.415 | 0.416 | 1.09 | 0.02 | -0.338 |
| CCTAGCAGGCCAGGGTCACTTAAGCATTTCGCTT | 2.51 | 2.93 | 2.28 | 0.27 | 3.13 | 2.67 | 0.864 | 1.25 |
| CAAACTAAGTCACGAAAGGTCAAAGTCGAATGAC | 5.04 | 6.02 | 5.67 | 0.992 | 6.79 | 4.42 | 1.2 | 2.58 |
| CGAGCTAGGTCAAGGACAGTGAATCTCCGCACGC | 2.95 | 3.8 | 4.67 | 1.27 | 2.28 | 3.02 | 1.62 | -0.0669 |
| GCTAGCAGGCCATCTGGGTCACTCAATGACGGGC | 1.99 | 1.2 | 1.84 | -0.462 | 0.806 | 1.62 | 0.249 | 0.262 |
| TGAATGAGGTTAAAGAACAGGGAACGTGGCGTCG | 0.64 | 1.86 | 1.5 | 1.33 | 2.68 | 2.03 | 0.34 | 0.66 |
| GCGACTGGGGCATCAGCAGTTTACCATAACTTAA | 0.541 | 0.124 | 0.341 | 0.507 | 0.0851 | 0.0532 | -0.343 | 0.258 |
| GCTTACGGGTCTAAGGTTATAGCATGAATAGAAT | 0.97 | 0.869 | 0.598 | 1.27 | 1.46 | 2.16 | 1.21 | 1.04 |
| ATCGAAAGGTCGAAGTTGAGTATACCCACCCGAA | 2.55 | 4.07 | 3.83 | 1.9 | 4.79 | 2.01 | -0.00538 | 1.02 |
